A number with no mark means an inactive call. Records with an inconclusive call do not appear. Activity calls are given as the source filed them. Unless noted, calls follow the shape of the dose curve; as a rule, active = well fitted curve in the direction sought with a large enough effect; inconclusive = small, poorly fitted or top-dose-only effect, or another doubt; inactive = no such curve, though single readings can be large; an effect the other way counts as inactive or inconclusive.

Test [1] can be described thus: qHTS Assay for Identification of Small Molecule Antagonists for NFkB Signaling Pathway (AID 895; active = well fitted inhibition curve with a large enough effect in the signal ratio, with a control signal flat, not every such curve was filed as active; the % refers to the signal ratio; also: % is scaled to controls: 0 for no effect and ±100 for the full control effect). In outline: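 ME-180 NFkB-bla cells (beta-lactamase under NFkB response element), plated overnight, treated with compound then 10 pM TNF alpha (about EC50) for 5 hrs at 37 C. LiveBLAzer FRET read at 460/530 nm emission, 405 nm excitation.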
For orientation: Quantitative high-throughput screening tests each substance at several concentrations.

Test [2] is described as follows: Counterscreen for APE1 Inhibitors: Fluorescent Dye Displacement Validation Assay (AID 1707).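 Also: plate controls were ThO with dsDNA and no compound for no effect and ThO without dsDNA for full effect.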 The essentials: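 Assay buffer: Tris-HCl pH7.5 with 50mM NaCl, 2 mM MgCl2, 0.01% Tween-20. Dye 250 nM, duplex 50 nM final. Readout: decrease in ThO endpoint fluorescence, 480 nm excitation, 540 nm emission.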
Background: A counterscreen serves to expose hits that act by an unwanted route or on another target.

Test [3] addresses Endonuclease 4 (Escherichia coli (strain K12)) (UniProt P0A6C1). The experiment in a line: Counterscreen for APE1 Inhibitors: qHTS Validation Assay for Inhibitors of Endonuclease IV (AID 1708). Also: % is scaled to controls: 0 for no effect and ±100 for the full control effect. In outline:
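E. coli EndoIV at 2 nM final, preincubated 15 min at room temperature with compound, then 50 nM TAMRA/BHQ-2 THF abasic-site duplex added. Buffer: 50 mM Tris-HCl pH 7.5, 50 mM NaCl, 2 mM MgCl2, 1 mM DTT, 0.01% Tween-20. Kinetic fluorescence increase, third minus first read.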

Test [4] can be described thus: qHTS for differential inhibitors of proliferation of Plasmodium falciparum line Dd2 (AID 1882).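 Also: plate controls were DMSO vehicle for no effect and 0.29 µM artemisinin for full effect; nearly all actives have a fitted effect of over 65% in size.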 The settings on record: Potency: Plasmodium falciparum Dd2 proliferation inhibition. In outline: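 Dd2-infected erythrocytes (0.3% parasitemia, 2.5% hematocrit final) incubated with compound 72 h at 37 C, 5% CO2; lysed with saponin/Triton buffer containing SYBR Green I, incubated overnight in the dark, then read by fluorescence (485/535 nm). Normalized to 0.29 uM artemisinin and DMSO.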

Test [5] can be described thus: qHTS for differential inhibitors of proliferation of Plasmodium falciparum line W2 (AID 1883).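 Also: potency is read from the fitted curve at half-maximal effect; parasites grown with compound for 72 h before lysis and staining.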 The settings on record: Potency: Plasmodium falciparum W2 proliferation inhibition.
Test [6] addresses Ferritin light chain (Equus caballus) (UniProt P02791). In words: qHTS Validation Assay for Identification of Novel General Anesthetics (AID 2323). Also: % is scaled to controls: 0 for no effect and ±100 for the full control effect. The essentials: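 Competitive displacement of the profluorescent anesthetic 1-AMA (50% saturated, PBS) from 10 uM apoferritin, 10 min, room temperature. Activity is normalized 380/535 nm fluorescence; concentration-response fitted with a four-parameter Hill equation.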

Test [7] has as its target ATP-dependent DNA helicase Q1 (Homo sapiens) (UniProt P46063). The experiment in a line: qHTS Validation Assay for Inhibitors of RecQ-Like Dna Helicase 1 (RECQ1) (AID 2353).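 Also: plate controls were DMSO vehicle for no effect and enzyme-free control for full effect.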 The essentials: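 50 nM RECQ1T1 preincubated 15 min with compound in Tris pH 8.0 buffer with MgCl2, DTT, Tween-20 and 2.5 ug/ml poly(dI-dC); started with 200 nM TAMRA/BHQ-2 forked duplex and 2 mM ATP. Unwinding read as fluorescence (525/598 nm), two reads 2 h apart.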

The target of test [8] is Transient receptor potential cation channel subfamily V member 1 (Homo sapiens) (UniProt Q8NER1). In words: HTS Assay for Compounds that Act as Enhancers of the Vanilloid Receptor 1 (AID 488979). Also: 0% is about no effect. The essentials: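 TRPV1 cells loaded with Fluo-8 calcium dye; compound added and Ca2+ signal (ex 480/em 520 nm) followed 3 min, then capsaicin at EC20 added and read 2 more min to detect enhancement.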
Transient receptor potential cation channel subfamily V member 1 (Homo sapiens), sequence (Q8NER1 whole entry, looked up): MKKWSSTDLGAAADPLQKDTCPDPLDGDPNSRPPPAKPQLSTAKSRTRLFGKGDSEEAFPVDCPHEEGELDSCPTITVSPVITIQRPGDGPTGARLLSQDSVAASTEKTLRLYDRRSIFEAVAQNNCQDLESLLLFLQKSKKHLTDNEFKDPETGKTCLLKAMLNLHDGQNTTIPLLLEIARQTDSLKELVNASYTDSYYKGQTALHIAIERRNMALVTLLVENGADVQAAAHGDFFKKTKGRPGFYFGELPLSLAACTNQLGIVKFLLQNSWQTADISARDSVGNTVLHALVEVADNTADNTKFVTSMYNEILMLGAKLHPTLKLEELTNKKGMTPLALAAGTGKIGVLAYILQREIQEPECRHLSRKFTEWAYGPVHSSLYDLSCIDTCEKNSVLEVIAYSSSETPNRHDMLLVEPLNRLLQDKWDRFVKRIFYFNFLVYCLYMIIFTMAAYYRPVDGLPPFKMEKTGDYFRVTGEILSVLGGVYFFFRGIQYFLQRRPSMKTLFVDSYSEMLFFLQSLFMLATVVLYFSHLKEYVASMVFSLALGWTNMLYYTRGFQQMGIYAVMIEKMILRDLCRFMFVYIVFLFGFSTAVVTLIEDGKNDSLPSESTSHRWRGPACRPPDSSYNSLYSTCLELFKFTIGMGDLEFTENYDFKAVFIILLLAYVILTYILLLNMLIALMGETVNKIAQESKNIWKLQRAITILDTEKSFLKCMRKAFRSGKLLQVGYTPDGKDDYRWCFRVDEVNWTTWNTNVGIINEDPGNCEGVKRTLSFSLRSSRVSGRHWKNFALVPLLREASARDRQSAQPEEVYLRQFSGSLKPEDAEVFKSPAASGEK

In test [9] the target is Thyrotropin-releasing hormone receptor (Homo sapiens) (UniProt P34981). In words: qHTS for Small Molecule Agonists and Allosteric Enhancers of Human TRH Receptor: Validation Screen for Agonists (AID 493127;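 active = calcium activation more than 3 SD above the typical response in the agonist read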; also: 0% is about no effect). Particulars: TRH receptor agonist cell assay; at 2 µM; stronger effect = higher value. The essentials: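 TRHR cells loaded with fluo-8 calcium dye; FDSS kinetic fluorescence (Ex 480/Em 530) read at 1 s/cycle after 23 nL compound addition. Agonist-mode calcium response recorded before the 10 nM TRH (EC20) addition.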
Thyrotropin-releasing hormone receptor (Homo sapiens), sequence (P34981 whole entry, looked up): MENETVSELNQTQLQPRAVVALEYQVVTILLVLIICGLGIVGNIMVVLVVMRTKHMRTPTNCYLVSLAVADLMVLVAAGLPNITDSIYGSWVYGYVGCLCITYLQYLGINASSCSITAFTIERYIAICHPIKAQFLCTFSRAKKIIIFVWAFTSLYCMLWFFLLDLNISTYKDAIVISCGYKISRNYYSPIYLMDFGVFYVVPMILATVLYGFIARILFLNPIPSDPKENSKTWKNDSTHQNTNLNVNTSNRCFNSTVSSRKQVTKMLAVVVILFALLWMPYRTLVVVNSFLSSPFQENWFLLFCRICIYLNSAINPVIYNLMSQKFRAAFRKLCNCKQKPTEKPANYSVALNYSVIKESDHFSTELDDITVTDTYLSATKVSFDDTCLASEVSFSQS

Test [10] concerns the target Galactokinase (Homo sapiens) (UniProt P51570). In words: qHTS Validation Assay for Inhibitors of Human Galactokinase (GALK) (AID 493189). Also: 0% is about no effect. The essentials:
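Inhibition was measured as remaining ATP, detected by luciferase luminescence after a 1 h room-temperature reaction. Final conditions: 5 nM GALK, 100 uM galactose, 35 uM ATP, pH 8.0 HEPES buffer.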

The target of test [11] is Voltage-gated inwardly rectifying potassium channel KCNH2 (Homo sapiens) (UniProt Q12809). The experiment in a line: qHTS Assay for Small Molecule Inhibitors of the Human hERG Channel Activity (AID 588834).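 Also: top concentration of the series differs between compounds; % is scaled to controls: 0 for no effect and ±100 for the full control effect; lower thallium flux fluorescence means stronger hERG block; nearly all actives have a fitted effect of over 50% in size.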 The essentials: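 Kinetic FDSS fluorescence; U2OS + hERG BacMam (~100 virus particles/cell); FluxOR Tl+ flux; ~10 min cpd; AC50 (Hill).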
Voltage-gated inwardly rectifying potassium channel KCNH2 (Homo sapiens), sequence (Q12809 whole entry, looked up): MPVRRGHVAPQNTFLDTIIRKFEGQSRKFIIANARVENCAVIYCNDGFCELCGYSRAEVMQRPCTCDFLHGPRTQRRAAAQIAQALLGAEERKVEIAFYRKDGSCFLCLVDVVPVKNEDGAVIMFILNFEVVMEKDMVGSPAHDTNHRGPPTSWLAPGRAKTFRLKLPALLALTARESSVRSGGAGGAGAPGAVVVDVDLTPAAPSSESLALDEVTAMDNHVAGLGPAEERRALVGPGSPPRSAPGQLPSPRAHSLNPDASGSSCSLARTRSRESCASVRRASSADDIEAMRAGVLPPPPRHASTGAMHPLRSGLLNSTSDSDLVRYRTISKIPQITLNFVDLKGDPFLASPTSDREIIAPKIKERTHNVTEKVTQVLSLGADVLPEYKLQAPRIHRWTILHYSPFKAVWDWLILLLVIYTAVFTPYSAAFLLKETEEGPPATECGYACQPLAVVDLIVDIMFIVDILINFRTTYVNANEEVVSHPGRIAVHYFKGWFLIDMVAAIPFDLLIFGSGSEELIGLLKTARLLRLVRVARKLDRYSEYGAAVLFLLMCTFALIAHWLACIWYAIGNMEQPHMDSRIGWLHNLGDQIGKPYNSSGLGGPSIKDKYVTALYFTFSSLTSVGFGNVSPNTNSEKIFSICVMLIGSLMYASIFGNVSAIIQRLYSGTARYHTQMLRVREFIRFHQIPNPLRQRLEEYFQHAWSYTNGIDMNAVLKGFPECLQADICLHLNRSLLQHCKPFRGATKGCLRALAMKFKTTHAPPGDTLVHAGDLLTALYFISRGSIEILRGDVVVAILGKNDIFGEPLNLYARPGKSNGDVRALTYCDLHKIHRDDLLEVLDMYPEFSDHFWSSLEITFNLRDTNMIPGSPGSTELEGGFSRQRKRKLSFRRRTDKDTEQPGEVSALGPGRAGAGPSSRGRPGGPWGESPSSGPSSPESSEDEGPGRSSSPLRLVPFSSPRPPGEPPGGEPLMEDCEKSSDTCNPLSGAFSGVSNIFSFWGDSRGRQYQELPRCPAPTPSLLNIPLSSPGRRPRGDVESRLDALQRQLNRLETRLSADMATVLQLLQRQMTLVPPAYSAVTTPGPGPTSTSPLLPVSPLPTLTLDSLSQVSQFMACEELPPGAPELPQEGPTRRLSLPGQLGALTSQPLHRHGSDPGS
In test [12] the target is ATP-dependent 6-phosphofructokinase (Trypanosoma brucei brucei) (UniProt O15648). In words: qHTS Assay to Find Inhibitors of T. brucei phosphofructokinase: hit validation (AID 492961).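 Also: luminescence reports ADP formed as PFK phosphorylates fructose-6-phosphate with ATP; % is scaled to controls: 0 for no effect and ±100 for the full control effect.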 In outline:
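Inhibition of parasite PFK is measured as reduced ADP formation, quantified via luciferase after ATP depletion. Assay used 0.1 mM ATP, 0.5 mM F6P, 1.25 nM enzyme, 45 min incubation.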

A short description of test [13]: S16 Schwann cell PMP22 intronic element firefly luciferase assay (AID 624032). Also: nearly all actives have a fitted effect of over 30% in size. Also: potency is read from the fitted curve at half-maximal effect. The essentials:
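Rat S16 Schwann cells stably carrying firefly luciferase driven by a PMP22 intronic element, in 10% FBS, treated 24 h at 37 C. ONE-Glo luminescence normalized to PTC124 control and DMSO (0%); curves classed by r2, magnitude and activity.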

Test [14] in a line: S16 Schwann cell PMP22 intronic element beta-lactamase assay (AID 624044; calls by dose curve;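 also: 0% = DMSO and -100% = potassium clavulanate positive control; nearly all actives have a fitted effect of over 15% in size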). The essentials:
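Rat S16 Schwann cells with beta-Lac driven by a PMP22 intronic element, compound-treated 24 h at 37 °C. LiveBLAzer FRET B/G read: 460 nm normalized to potassium clavulanate vs DMSO; 535 nm FRET as viability; concentration-effect curves classified.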

In a further test the test system is CP194. The experiment in a line: qHTS profiling for inhibitors of Plasmodium falciparum proliferation (AID 504749). Also: nearly all actives have a fitted effect of over 60% in size. Also: potency is read from the fitted curve at half-maximal effect. Particulars: P. falciparum in erythrocytes, SYBR Green DNA, 72 h; series mostly up to 28.7 µM. In outline:
(§1)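 P. falciparum-infected erythrocytes (0.3% parasitemia, 2.5% hematocrit) incubated with compound 72 h at 37 C, 5% CO2. Parasite DNA detected by SYBR Green after lysis, overnight at room temperature; normalised to 0.29 uM artemisinin and DMSO.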

Another test relates to GB4. The description is as above. Particulars: P. falciparum in erythrocytes, SYBR Green DNA, 72 h; series mostly up to 28.7 µM. In outline: as §1
For another test, the system named is JCK. Described as above. The settings on record: P. falciparum in erythrocytes, SYBR Green DNA, 72 h; series mostly up to 28.7 µM. In outline:
as §1

Another test relates to PC26. Described as above. Particulars: P. falciparum in erythrocytes, SYBR Green DNA, 72 h; series mostly up to 28.7 µM. The essentials:
as §1

The subject of another test is W2. The test is described as above. Particulars: P. falciparum in erythrocytes, SYBR Green DNA, 72 h; series mostly up to 28.7 µM. The essentials: as §1
Test [15] can be described thus: Counterscreen qHTS for small molecule stabilizers of the endoplasmic reticulum resident proteome: GLuc-NoTag assay (AID 1508627).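 Also: SH-SY5Y cells given compound then 100 nM thapsigargin to empty ER calcium; 0% = thapsigargin alone and -100% = DMSO vehicle control.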 In outline: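 SH-SY5Y cells stably expressing constitutively secreted GLuc without SERCaMP tag, exposed to compound for 19 hr, then to 100 nM thapsigargin for 4 hr at 37C. Medium luciferase was read by coelenterazine luminescence without lysis.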

ATP-dependent DNA helicase Q1 (Homo sapiens), sequence (P46063 whole entry, looked up): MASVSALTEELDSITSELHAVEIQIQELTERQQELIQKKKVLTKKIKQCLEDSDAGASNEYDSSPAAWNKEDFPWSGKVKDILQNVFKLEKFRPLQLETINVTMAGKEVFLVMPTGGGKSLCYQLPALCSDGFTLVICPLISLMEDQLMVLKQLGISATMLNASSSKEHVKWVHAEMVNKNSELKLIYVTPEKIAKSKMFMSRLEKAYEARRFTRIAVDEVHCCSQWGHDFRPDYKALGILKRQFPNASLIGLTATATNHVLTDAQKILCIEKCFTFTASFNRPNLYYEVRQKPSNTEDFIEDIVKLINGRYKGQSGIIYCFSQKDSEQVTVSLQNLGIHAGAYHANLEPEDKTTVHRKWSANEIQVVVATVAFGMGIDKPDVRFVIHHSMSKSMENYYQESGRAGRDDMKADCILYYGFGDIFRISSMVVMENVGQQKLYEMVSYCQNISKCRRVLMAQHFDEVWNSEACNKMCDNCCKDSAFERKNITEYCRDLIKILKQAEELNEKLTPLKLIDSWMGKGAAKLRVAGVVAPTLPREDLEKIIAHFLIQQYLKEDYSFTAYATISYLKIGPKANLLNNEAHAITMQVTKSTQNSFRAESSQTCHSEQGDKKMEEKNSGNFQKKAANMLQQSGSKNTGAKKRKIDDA
ATP-dependent 6-phosphofructokinase (Trypanosoma brucei brucei), sequence (O15648 whole entry, looked up): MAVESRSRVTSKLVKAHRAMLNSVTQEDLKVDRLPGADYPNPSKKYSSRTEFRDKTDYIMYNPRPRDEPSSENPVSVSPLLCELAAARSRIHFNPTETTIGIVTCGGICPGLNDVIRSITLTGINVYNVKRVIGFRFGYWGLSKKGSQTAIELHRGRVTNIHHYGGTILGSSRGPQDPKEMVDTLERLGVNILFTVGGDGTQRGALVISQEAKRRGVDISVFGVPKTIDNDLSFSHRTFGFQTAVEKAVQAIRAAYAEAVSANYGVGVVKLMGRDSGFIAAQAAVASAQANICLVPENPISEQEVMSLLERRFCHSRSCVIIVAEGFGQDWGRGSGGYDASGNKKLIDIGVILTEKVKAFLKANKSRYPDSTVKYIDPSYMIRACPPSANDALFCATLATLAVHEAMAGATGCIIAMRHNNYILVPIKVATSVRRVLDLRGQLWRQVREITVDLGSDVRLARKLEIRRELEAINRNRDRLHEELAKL
Galactokinase (Homo sapiens), sequence (P51570 whole entry, looked up): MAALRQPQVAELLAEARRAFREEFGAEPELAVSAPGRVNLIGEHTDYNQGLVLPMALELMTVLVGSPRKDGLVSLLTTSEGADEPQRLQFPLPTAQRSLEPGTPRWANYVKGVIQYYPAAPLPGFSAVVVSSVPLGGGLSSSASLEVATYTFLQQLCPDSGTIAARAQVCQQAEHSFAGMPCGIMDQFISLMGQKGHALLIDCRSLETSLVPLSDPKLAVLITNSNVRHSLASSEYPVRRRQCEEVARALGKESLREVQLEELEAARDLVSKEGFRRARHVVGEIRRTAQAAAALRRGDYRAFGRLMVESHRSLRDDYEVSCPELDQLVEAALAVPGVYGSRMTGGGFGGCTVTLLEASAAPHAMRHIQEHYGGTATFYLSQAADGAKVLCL
Ferritin light chain (Equus caballus), sequence (P02791 2-175 limits assumed): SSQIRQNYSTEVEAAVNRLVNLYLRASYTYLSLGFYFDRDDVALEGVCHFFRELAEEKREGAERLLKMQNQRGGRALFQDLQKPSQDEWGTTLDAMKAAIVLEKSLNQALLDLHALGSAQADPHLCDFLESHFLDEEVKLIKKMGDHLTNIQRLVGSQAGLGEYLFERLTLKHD

With `NC[C@H](CP(=O)(O)O)c1ccc(Cl)cc1`, the Potency result in test [1] was “inactive”.
For `C[C@@H]1O[C@@H](O[C@H]2C[C@@H](O)[C@]3(CO)[C@@H]4C(CC[C@]3(O)C2)[C@@]2(O)CC[C@H](C3=CC(=O)OC3)[C@@]2(C)C[C@H]4O)[C@H](O)[C@H](O)[C@H]1O` (some centres undefined), the Potency entry in [2], in [4], in test [7] and in test [11] was “inactive” in each case. The compound was called inactive in [3], in test [6], in [8] and in test [10]. Besides, the Potency in [5] was 11.2 µM (active). The activation in [9] is 0.375%.
With `CC(C)[C@@]1(NC(=O)[C@H]2CC3c4cccc5[nH]cc(c45)C[C@H]3N(C)C2)O[C@@]2(O)C3CCCN3C(=O)[C@@H](Cc3ccccc3)N2C1=O` (some centres undefined), the Potency result in test [12] and in test [14] was “inactive” throughout. The Potency in test [13] is 5.1 µM (active); with CP194 it was 6.75 µM (active); in the test with GB4, 3.01 µM (active); with JCK it was 7.94 µM (active); with PC26, 1.51 µM (active); in the test with W2, 0.953 µM (active).
Take `O=C(O)c1ccccc1-c1c2cc(Br)c(=O)cc-2oc2[c]([Hg])c(O)c(Br)cc12`: the Potency result (in [13]; in test [14]; in the test with CP194; in the test with GB4; with JCK; in the test on PC26) was “inactive” in each case. In the test with W2, the Potency entry is “inactive”.
Consider `CCN1C[C@]2(COC)[C@H](O)C[C@H](OC)[C@]34C1C([C@H](OC)[C@H]23)[C@]1(OC(C)=O)C2[C@@H](OC(=O)c3ccccc3)C(O)(C[C@H]24)[C@@H](OC)[C@@H]1O`, for which the Potency result (in [12]; in test [13]; in test [14]; in the test with JCK) was “inactive” throughout.
Consider `CCC(Sc1ccccc1)C(=O)OC1CC2CCC(C1)N2C` (centres undefined), for which the Potency result in test [15] was “inactive”.
As to `CC(C)[C@]1(O)[C@@H](OC(=O)c2ccc[nH]2)[C@@]2(O)[C@@]3(C)C[C@]4(O)O[C@@]5([C@H](O)[C@@H](C)CC[C@]35O)[C@@]2(O)C41C`, the Potency entry in test [15] was “inactive”.
For `CP(=O)(O)CCCN`, the Potency result in [1], in test [2], in test [4], in test [7] and in test [11] was “inactive” each time. In addition, the outcome in test [3], in test [6], in test [8] and in test [10] was inactive. In addition, the Potency in [5] was 2.82 µM (active). Besides, the activation in test [9] is 1.06%.
With `CN1CC[C@@H]2CN3CCc4cccc(c43)[C@@H]2C1`, in [15], the Potency entry is “inactive”.

Values taken from PubChem BioAssay (NCATS).
